Laboratory results as given in PubChem BioAssay AID720597 (Broad Institute, 2013).
Results with a measured potency or affinity are listed apart. Activity calls are given as the source filed them.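 Rule for the calls: active = fitted half-maximal dose no more than twice the top valid tested dose, for compounds that lower signal; inconclusive = fit invalid, or curve flat with activity between -70 and -30; inactive = potency past limit, curve flat within ±30, or signal increasing.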

target: NAD-dependent protein deacylase sirtuin-5, mitochondrial (Homo sapiens) (UniProt Q9NXA8); test: SIRT5 deacylase inhibitors, dose response, biochemical, fluorescence imaging, cherry-pick, set 6 (AID 720597); conditions: Purified SirT5, succinyl-peptide-AMC/trypsin fluorescence; series mostly up to 15 µM;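 note: lower AMC signal can also come from blocking the trypsin step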
Sequence (Q9NXA8 whole entry, looked up): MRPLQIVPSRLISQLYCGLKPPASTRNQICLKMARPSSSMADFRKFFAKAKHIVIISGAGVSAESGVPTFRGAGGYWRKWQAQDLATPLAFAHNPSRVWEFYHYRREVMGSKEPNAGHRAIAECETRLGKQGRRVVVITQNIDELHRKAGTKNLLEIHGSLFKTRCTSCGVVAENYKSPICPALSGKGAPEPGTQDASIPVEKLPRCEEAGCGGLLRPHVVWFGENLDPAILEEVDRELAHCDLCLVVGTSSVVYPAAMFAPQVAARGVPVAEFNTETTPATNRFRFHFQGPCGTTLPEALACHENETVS

outcome, inactive:
C[C@@H]1CN([C@@H](C)CO)C(=O)c2cc(NC(=O)Cc3cn(C)c4ccccc34)ccc2O[C@H]1CN(C)Cc1ccc(Cl)c(Cl)c1, C[C@H]1CN([C@@H](C)CO)S(=O)(=O)c2ccc(-c3cncnc3)cc2O[C@H]1CN(C)Cc1ccccn1, C[C@H](CO)N1C[C@H](C)[C@H](CN(C)S(=O)(=O)c2ccc(F)cc2)Oc2cc(C3=CCCCC3)ccc2S1(=O)=O, COc1ccc(S(=O)(=O)N(C)C[C@H]2OCCCC[C@H](C)Oc3ccc(NS(=O)(=O)c4ccc(F)cc4)cc3C(=O)N([C@@H](C)CO)C[C@@H]2C)cc1, COc1ccc(S(=O)(=O)N(C)C[C@@H]2OCCCC[C@H](C)Oc3ccc(NS(=O)(=O)c4ccc(C)cc4)cc3C(=O)N([C@H](C)CO)C[C@H]2C)cc1, O=C(c1cnccn1)N1CC(=O)N2[C@@H](CO)[C@H](c3ccc(C#CC4CC4)cc3)[C@@H]2C1, CC(=O)N1CC(=O)N2[C@@H](CO)[C@H](c3ccc(-c4ccc(C(=O)N(C)C)cc4)cc3)[C@@H]2C1, COc1ccc(NC(=O)N[C@@H]2CC[C@H](CCn3cc(-c4ccc(OC)cc4)nn3)O[C@@H]2CO)cc1, CC(C)CC#Cc1ccc2c(c1)O[C@@H](CN(C)S(=O)(=O)c1cccc(F)c1)[C@@H](C)CN([C@@H](C)CO)S2(=O)=O, C[C@@H]1CN([C@@H](C)CO)C(=O)c2cc(NC(=O)Cc3ccccc3)ccc2O[C@@H]1CN(C)Cc1ccc(Oc2ccccc2)cc1, C[C@H]1CN([C@@H](C)CO)S(=O)(=O)c2ccc(C#CC3CC3)cc2O[C@@H]1CN(C)Cc1ccccc1F, COc1cccc(CN(C)C[C@@H]2OCc3ccccc3-c3c(n(C)c4ccccc34)C(=O)N([C@H](C)CO)C[C@H]2C)c1, COc1ccc(S(=O)(=O)N(C)C[C@@H]2Oc3cc(C#CC4CCCC4)ccc3S(=O)(=O)N([C@H](C)CO)C[C@H]2C)cc1, COc1ccc(C#Cc2ccc([C@@H]3[C@@H](CO)N4C(=O)CN(C(=O)c5cccnc5)C[C@H]34)cc2)cc1, C[C@H]1CN([C@@H](C)CO)S(=O)(=O)c2ccc(C#CC3CC3)cc2O[C@H]1CN(C)Cc1ccccc1F, COc1ccc(CN(C)C[C@H]2OCCCC[C@@H](C)Oc3ccc(NC(=O)NC4CCCCC4)cc3C(=O)N([C@H](C)CO)C[C@H]2C)cc1, Cc1ccc(S(=O)(=O)N(C)C[C@H]2OCCCC[C@@H](C)Oc3ccc(NS(=O)(=O)c4ccc(Cl)cc4)cc3C(=O)N([C@@H](C)CO)C[C@H]2C)cc1, CCCNC(=O)N1C[C@@H](O)COC[C@@H]2O[C@H](CC(=O)N3CCC(Cc4ccccc4)CC3)CC[C@H]21, CC(C)NC(=O)Nc1ccc2c(c1)C(=O)N([C@H](C)CO)C[C@H](C)[C@H](CN(C)Cc1ccc(-c3ccccc3)cc1)O2, CCNC(=O)C[C@H]1CC[C@H]2[C@@H](COC[C@@H](O)CN2C(=O)Nc2ccc(C(F)(F)F)cc2)O1, O=C(NCC[C@@H]1CC[C@@H](NS(=O)(=O)c2cccc(F)c2)[C@H](CO)O1)C1CCOCC1, C[C@@H]1CCCCO[C@H](CN(C)S(=O)(=O)c2ccc(Cl)cc2)[C@H](C)CN([C@@H](C)CO)C(=O)c2cc(N(C)C)ccc2O1, CC(C)(C)[S@@](=O)N1Cc2cc(C(=O)O)nc(-c3cccc(-c4cccc(F)c4)c3)c2[C@H]1CCO, COc1cccc(NC(=O)N2CC(=O)N3[C@H](CO)[C@@H](c4ccc(C#CCC5CCCC5)cc4)[C@@H]3C2)c1, CC(C)CN(C[C@H]1N[C@H](CO)[C@@H]1c1ccccc1)C(=O)C1CCCCC1, C[C@H](CO)N1C[C@H](C)[C@@H](CN(C)Cc2ccc(C(F)(F)F)cc2)OCCCC[C@H](C)Oc2ccc(NS(=O)(=O)c3ccc(F)cc3)cc2C1=O, O=C(C[C@@H]1C[C@H]2c3cc(NC(=O)Nc4ccccc4F)ccc3O[C@H]2[C@H](CO)O1)NCC1CC1, C[C@@H]1CN([C@H](C)CO)C(=O)c2c(c3ccccc3n2C)-c2ccccc2CO[C@@H]1CN(C)S(=O)(=O)c1ccc(Cl)cc1, CC(=O)N(C)C[C@H]1Oc2ncc(-c3cccc(F)c3)cc2C(=O)N([C@@H](C)CO)C[C@H]1C, CC(C)NC(=O)N(C)C[C@H]1Oc2ccc(NC(=O)Cc3ccccc3)cc2C(=O)N([C@H](C)CO)C[C@@H]1C, CN(C)Cc1cn(CC[C@H]2CC[C@H](NS(=O)(=O)c3ccccc3)[C@H](CO)O2)nn1, C[C@@H]1CN([C@@H](C)CO)C(=O)c2cc(NS(C)(=O)=O)ccc2O[C@@H](C)CCCCO[C@@H]1CN(C)C, O=C(Nc1cc(F)ccc1F)N1CC(=O)N2[C@H](CO)[C@@H](c3ccc(C#CC4CCCCC4)cc3)[C@@H]2C1, O=C(C[C@@H]1C[C@H]2c3cc(NC(=O)C4CCC4)ccc3O[C@H]2[C@H](CO)O1)NCc1ccc(-c2ccccc2)cc1, C[C@@H]1CN([C@@H](C)CO)S(=O)(=O)c2ccc(C#Cc3ccc(F)cc3)cc2O[C@@H]1CN(C)S(=O)(=O)c1ccc(F)cc1, O=C(NCC1CCCCC1)[C@H]1[C@H](CO)[C@H]2Cn3c(cccc3=O)[C@@H]1N2CCc1ccccc1, C[C@@H]1CN([C@@H](C)CO)C(=O)c2cccc(NC(=O)c3ccncc3)c2O[C@H]1CN(C)Cc1ccccc1, CC(C)C#Cc1cnc2c(c1)C(=O)N([C@@H](C)CO)C[C@H](C)[C@H](CN(C)C(=O)c1ccccc1)O2, CO[C@H]1CN(C)C(=O)c2cc(NC(=O)c3ccccc3F)ccc2OC[C@H](C)NC[C@@H]1C
